The record followed here is PubChem BioAssay (NCI).

About 83,000 compounds went through this panel and 20% of them were active in at least one assay; those are over-represented in the sample as a whole.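 Note: values are percent growth. 100 is the growth of untreated cells, values between 100 and 0 indicate rising inhibition; between -100 and 0 indicates cell death.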 Values without a mark were called inactive. Calls of active or inactive are those of the source. How the source made its calls: active means growth percent below 10; inactive means the rest. Where a SMILES comes first, the peptide text is derived from it. [ ]: non-standard residue; d: D form. ξ: configuration not given here. ξD = NC(CC(=O)O)C(=O)O

Some test systems named below: BT-549 breast; MDA-MB-435 melanoma; SW-620 colon; MCF7 breast; HCT-116 colon; HCC-2998 colon; KM12 colon.
Test in all cases: NCI-60 one-dose screen, 48 h (100 = growth as untreated, 0 = no growth, -100 = all killed)
Common to all, as to details: 10 µM unless noted

Take `COc1ccc(/C=C2/C(=O)ON=C2C)cc1`: the growth was 107% with BT-549 breast; 109% in the assay on MDA-MB-435 melanoma; 103% in the assay with SW-620 colon; 106% in the assay with MCF7 breast; 112% with HCT-116 colon; 103% in the assay with HCC-2998 colon. Besides, the growth with KM12 colon is 113%.
On to `[Cl-].[Rh+3].c1ccc(-c2ccnc3c2ccc2c(-c4ccccc4)ccnc23)cc1.c1ccc(-c2ccnc3c2ccc2c(-c4ccccc4)ccnc23)cc1.c1ccc(-c2ccnc3c2ccc2c(-c4ccccc4)ccnc23)cc1`, for which the growth in the assay on BT-549 breast was 42.9%; in the assay with MDA-MB-435 melanoma, 72.5%; in the assay with SW-620 colon it was 99.2%; in the assay on MCF7 breast it was 63.3%; in the assay with HCT-116 colon, 87.3%; in the assay with KM12 colon it was 59.3%.
As for `O=C(c1ccccc1)C(Br)[N+](=O)[O-]` (stereo not drawn), the growth in the assay with BT-549 breast is 92.6%; in the assay on MDA-MB-435 melanoma, 96%; in the assay with SW-620 colon, 38.8%; with MCF7 breast, 58.8%; in the assay with HCT-116 colon, 63%; in the assay on HCC-2998 colon it was 111%. In addition, the growth in the assay with KM12 colon is 100%.
As to `Oc1ccccc1N=Cc1ccccc1`, the growth was 79.7% in the assay on BT-549 breast; 87% in the assay on MDA-MB-435 melanoma; 85.1% with SW-620 colon; 74.3% in the assay on MCF7 breast; 69.4% in the assay with HCT-116 colon; 100% in the assay on HCC-2998 colon. Further, in the assay with KM12 colon, the growth is 74.1%.
As for `NCC(=O)NC(CC(=O)O)C(=O)O` (stereo not drawn) (H-Gly-[ξD]-OH), the growth was 102% in the assay on BT-549 breast; 99.5% in the assay with MDA-MB-435 melanoma; 98.9% with SW-620 colon; 100% in the assay on MCF7 breast; 106% with HCT-116 colon; 110% with HCC-2998 colon. For the same compound, the growth with KM12 colon is 107%.
With `Oc1c(C(Nc2ccccc2)c2ccccc2)ccc2cccnc12` (stereo not drawn), the growth with BT-549 breast is 49.8%; in the assay on MDA-MB-435 melanoma, 23.8%; with SW-620 colon it was 45.1%; in the assay with MCF7 breast, 16.3%; with HCT-116 colon, 19.3%; with HCC-2998 colon, 44.9%. Besides, in the assay on KM12 colon, the growth is 32.5%.
In the case of `CC(=O)c1c(O)c(C)c(O)c2c1OC1=CC(=O)C(C(C)=O)C(=O)C12C` (stereo not drawn), the growth in the assay on BT-549 breast was 55.8%; with MDA-MB-435 melanoma, 78.5%; with SW-620 colon it was 74.7%; in the assay on MCF7 breast it was 128%; in the assay on HCT-116 colon it was 94%; with HCC-2998 colon it was 58.1%. Further, the growth with KM12 colon was 72.6%.
Regarding `C[C@@]1(CO)[C@H](O)CC[C@@]2(C)[C@H]1CC[C@H]1C[C@@H]3C[C@@]12CC[C@@]3(O)COC(=O)CN`, the growth in the assay with BT-549 breast was 46.3%; in the assay with MDA-MB-435 melanoma, 55.1%; in the assay with SW-620 colon, 50.9%; in the assay on MCF7 breast it was 36.9%; in the assay with HCT-116 colon it was 33.3%; with KM12 colon it was 61.8%.
With `CC(=O)Nc1ccc(C(=O)CCl)cc1`, the growth with BT-549 breast was 58.6%; in the assay on MDA-MB-435 melanoma, 14.4%; in the assay with SW-620 colon, -16.6% (active); in the assay with MCF7 breast, 3.18% (active); in the assay with HCT-116 colon, 32.3%; with HCC-2998 colon it was 102%. Further, the growth in the assay with KM12 colon is 85.7%.
Turning to `NC(CS/C(Cl)=C/Cl)C(=O)O` (stereo not drawn), the growth in the assay with BT-549 breast is 51%; in the assay with MDA-MB-435 melanoma it was 58.6%; in the assay on SW-620 colon, 104%; in the assay with MCF7 breast, 45.1%; with HCT-116 colon, 84.4%; in the assay on HCC-2998 colon it was 102%. Moreover, the growth with KM12 colon is 98.1%.
As to `Cc1ccc(N2C(=O)C=CC2=O)cc1`, the growth is 105% with BT-549 breast; 117% in the assay with MDA-MB-435 melanoma; -11.5% (active) in the assay on SW-620 colon; 101% in the assay with HCT-116 colon; 94.3% in the assay with HCC-2998 colon; 108% in the assay with KM12 colon.
On to `COc1cc(NC(=O)C2=C(C)NC(C)=C(C(=O)Nc3cc(OC)c(Cl)cc3OC)C2c2cccc([N+](=O)[O-])c2)c(OC)cc1Cl`, for which the growth in the assay with BT-549 breast is 36.9%; in the assay with MDA-MB-435 melanoma, 9.7% (active); in the assay with SW-620 colon it was 46.4%; in the assay with MCF7 breast, 14.5%; in the assay with HCT-116 colon it was 23.9%; in the assay with HCC-2998 colon, 15.6%. Also, in the assay with KM12 colon, the growth is 18.3%.
As to `Clc1ccccc1C(c1ccccc1)(c1ccccc1)n1ccnc1`, the growth with BT-549 breast was 42.5%; with MDA-MB-435 melanoma, 33.8%; in the assay with SW-620 colon, 43.6%; with MCF7 breast it was 18.3%; in the assay on HCT-116 colon, 22.3%; with HCC-2998 colon, 52%. Besides, the growth with KM12 colon was 27%.
For the compound `CCOc1ccc(Nc2nc3c(s2)C(=O)c2ccccc2C3=O)cc1`, the growth with BT-549 breast is 87.4%; in the assay on MDA-MB-435 melanoma, -80.2% (active); with SW-620 colon it was 70%; in the assay on MCF7 breast it was 42.9%; with HCT-116 colon, 52.7%; with HCC-2998 colon, 118%. In addition, the growth in the assay on KM12 colon was 81.4%.
Take `O=C(/C=C/c1ccccc1)c1ccccc1O`: the growth was 70.5% with BT-549 breast; 80.6% in the assay with MDA-MB-435 melanoma; 75.1% in the assay with SW-620 colon; 26.7% with MCF7 breast; 62.9% in the assay on HCT-116 colon; 96.3% with HCC-2998 colon. Moreover, the growth in the assay with KM12 colon is 28.2%.
For the compound `CCN(CC)CC(O)CNc1ccc(NCC2CO2)c2c1C(=O)c1ccccc1C2=O` (stereo not drawn), the growth in the assay with BT-549 breast was -56.9% (active); in the assay on MDA-MB-435 melanoma it was -62.4% (active); in the assay with SW-620 colon, -28.7% (active); in the assay with MCF7 breast, -13% (active); in the assay on HCT-116 colon, -11.2% (active); in the assay with HCC-2998 colon, -83.5% (active). Also, in the assay on KM12 colon, the growth was -69.1% (active).
Consider `CC(C)(C)CC(C)(C)c1ccc(OCCOCCSC(=N)N)cc1`, for which the growth is 28% in the assay on BT-549 breast; -64.8% (active) with MDA-MB-435 melanoma; -2.39% (active) in the assay on SW-620 colon; -65% (active) in the assay with HCT-116 colon; -32.3% (active) in the assay on HCC-2998 colon; 36.9% with KM12 colon.
In the case of `Cc1cc2nc(CC(=O)c3ccncc3)c(=O)[nH]c2cc1C`, the growth in the assay with MDA-MB-435 melanoma is 107%; with SW-620 colon it was 103%; in the assay on MCF7 breast it was 88.5%; in the assay on HCT-116 colon it was 88.5%; in the assay with HCC-2998 colon, 102%; in the assay on KM12 colon, 103%.
Consider `CCCCCCCCCCCC[n+]1ccc(CCCCCCCCC)cc1`, for which the growth with MDA-MB-435 melanoma is -85.5% (active); in the assay with SW-620 colon it was -67% (active); in the assay on MCF7 breast it was -5.44% (active); with HCT-116 colon it was -91% (active); with HCC-2998 colon, -79.5% (active); in the assay on KM12 colon it was -74.4% (active).
Consider `CCOC(=O)NC(/C=C/c1ccccc1)NC(=O)OCC`, for which the growth is 107% in the assay on BT-549 breast; 106% in the assay on MDA-MB-435 melanoma; 100% in the assay with SW-620 colon; 101% in the assay with MCF7 breast; 93.6% with HCT-116 colon; 112% in the assay on HCC-2998 colon. Also, the growth with KM12 colon was 107%.
For `S=C=Nc1ccc(N2CCOCC2)cc1`, the growth in the assay on BT-549 breast was 97.1%; with MDA-MB-435 melanoma, 92%; in the assay with SW-620 colon, 103%; in the assay on MCF7 breast it was 79.3%; in the assay with HCT-116 colon, 86.6%; in the assay on HCC-2998 colon, 99.3%. Further, the growth in the assay with KM12 colon was 103%.
Consider `COC(=O)C(=[N+]=[N-])C(=O)c1ccc([N+](=O)[O-])o1`, for which the growth is 101% in the assay on BT-549 breast; 103% with MDA-MB-435 melanoma; 44% in the assay on SW-620 colon; 73.4% in the assay with HCT-116 colon; 107% in the assay on HCC-2998 colon; 94.9% with KM12 colon.
Regarding `CCCN(CCC)C(=O)c1ccc(C)cc1`, the growth in the assay with BT-549 breast is 102%; in the assay with MDA-MB-435 melanoma, 104%; in the assay on SW-620 colon it was 94.9%; in the assay with MCF7 breast, 92.1%; in the assay with HCT-116 colon it was 98.3%; in the assay on HCC-2998 colon it was 87.4%. The growth with KM12 colon was 102%.
For the compound `C/C(=N/NC(N)=S)c1ccc(C)cc1`, the growth with MDA-MB-435 melanoma is 96.1%; in the assay with SW-620 colon, 75.3%; in the assay on MCF7 breast, 25.6%; in the assay with HCT-116 colon, 8.6% (active); in the assay with HCC-2998 colon, 110%; with KM12 colon it was 104%.
As to `c1ccc(-c2cc3cc4ccccc4cn3c2)cc1`, the growth is 91.4% in the assay with MDA-MB-435 melanoma; 89.9% with SW-620 colon; 88.8% in the assay with MCF7 breast; 88% with HCT-116 colon; 121% in the assay on HCC-2998 colon; 86.2% in the assay with KM12 colon.
`Oc1ccc(Nc2ccc3ccccc3c2)cc1`: the growth is 74.3% with BT-549 breast; 51.3% in the assay with MDA-MB-435 melanoma; 66.2% in the assay with SW-620 colon; 64.7% in the assay with MCF7 breast; 70.8% in the assay on HCT-116 colon; 35.6% in the assay on KM12 colon.
`O=C1C=CC(=O)c2c(O)c(CO)c(CO)c(O)c21`: the growth was 83.5% in the assay with MDA-MB-435 melanoma; 109% in the assay with SW-620 colon; 96.9% in the assay on MCF7 breast; 74.7% in the assay on HCT-116 colon; 108% in the assay with HCC-2998 colon; 115% with KM12 colon.
`CCCCCCCCC(=O)OCCCC(CCC(CCC1CCCO1)OC(=O)CCCCCCCC)OC(=O)CCCCCCCC` (stereo not drawn): the growth is 104% in the assay with MDA-MB-435 melanoma; 99.8% in the assay on SW-620 colon; 92.4% in the assay with HCT-116 colon; 123% in the assay on HCC-2998 colon; 103% with KM12 colon.
